In the supplement of paper PMC10720658:
± gives the standard deviation of the averaged measurements.

System: AEK1 (Tb927.3.2440)
Test: percent reduction in TR-FRET probe signal relative to DMSO control; higher = stronger displacement of ATP-site probe (binding)
Conditions: 1 µM; incubation time 1 h

| Compound | percent reduction in TR-FRET probe signal |
| --- | --- |
| COc1cc2c(c(OC)c1OC)-c1c(cc3c(c1OC)OCO3)C[C@@H](C)[C@@H](C)C2 [Schisandrin B (Sch B)] | 13.6 ± 28% |
| COc1ccc2c(c1)c(C1=C(c3c[nH]c4ccccc34)C(=O)NC1=O)cn2CCCN(C)C | 4.65 ± 14% |
| C#Cc1cccc(Nc2ncnc3cc(OC)c(OCCCCCCC(=O)NO)cc23)c1 | -2.76 ± 13% |
| CCCCCCCCCCCCCCCCCCOP(=O)([O-])OC1CC[N+](C)(C)CC1 [Perifosine (KRX-0401)] | -18.1 ± 6.6% |
| CCOc1cc(N2CCC(O)CC2)ccc1Nc1ncc2c(n1)N(C)c1ccccc1C(=O)N2C | -8.09 ± 7.7% |
| CS(=O)(=O)O.N#CC1(c2ccc(NC(=O)c3cccnc3NCc3ccncc3)cc2)CCCC1 [Apatinib] | -2.66 ± 9.6% |
| Cc1ccc(-n2nc(C(C)(C)C)cc2NC(=O)Nc2ccc(OCCN3CCOCC3)c3ccccc23)cc1 [BIRB 796 (Doramapimod)] | 1.12 ± 5.4% |
| CC(C)CCN1c2nc(Nc3cc(F)c(O)c(F)c3)ncc2N(C)C(=O)C1C (configuration not stated) | -13.7 ± 9.2% |
| Nc1cc(C(F)(F)F)c(-c2cc(N3CCOCC3)nc(N3CCOCC3)n2)cn1 [BKM120 (NVP-BKM120, Buparlisib)] | 8.62 ± 16% |
| COC(=O)c1ccc2c(c1)NC(=O)/C2=C(\Nc1ccc(N(C)C(=O)CN2CCN(C)CC2)cc1)c1ccccc1 [Nintedanib (BIBF 1120)] | 9.58 ± 14% |
| CC(C)(C)n1nc(-c2ccc(Cl)cc2)c2c(N)ncnc21 | -1.96 ± 9.6% |
| Cc1cc(F)c(Nc2ncnc3cc(OCc4ccccc4)ccc23)cc1O.Cl | 29.8 ± 17% |
